Source: PubChem BioAssay (NCATS)
Where “and” joins values, the source holds several entries; their conditions need not be identical. Identical values can stand only once. Results filed as inconclusive are left out. Calls of active or inactive are those of the source. Unless noted, the call rests on the fitted dose curve; in most records, active means well fitted curve in the direction sought with a large enough effect; inconclusive means small, poorly fitted or top-dose-only effect, or another doubt; inactive means no such curve, though single readings can be large; an effect the other way counts as inactive or inconclusive.

Tests used:
[1] = target: Cellular tumor antigen p53 (Homo sapiens) (UniProt P04637); test: Primary qHTS for small molecule compounds that upregulate eGFP-tagged delta133p53alpha (in N-terminal) cells. (AID 2060322); settings: NCI-H358 eGFP-delta133p53alpha fluorescence, 24 h; activation: stronger effect = higher value;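 further: series mostly up to about 56 µM; 0% = DMSO vehicle and 100% = reference activator; nearly all actives have a fitted effect of over 75% in size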
Cellular tumor antigen p53 (Homo sapiens), sequence (P04637 whole entry, looked up): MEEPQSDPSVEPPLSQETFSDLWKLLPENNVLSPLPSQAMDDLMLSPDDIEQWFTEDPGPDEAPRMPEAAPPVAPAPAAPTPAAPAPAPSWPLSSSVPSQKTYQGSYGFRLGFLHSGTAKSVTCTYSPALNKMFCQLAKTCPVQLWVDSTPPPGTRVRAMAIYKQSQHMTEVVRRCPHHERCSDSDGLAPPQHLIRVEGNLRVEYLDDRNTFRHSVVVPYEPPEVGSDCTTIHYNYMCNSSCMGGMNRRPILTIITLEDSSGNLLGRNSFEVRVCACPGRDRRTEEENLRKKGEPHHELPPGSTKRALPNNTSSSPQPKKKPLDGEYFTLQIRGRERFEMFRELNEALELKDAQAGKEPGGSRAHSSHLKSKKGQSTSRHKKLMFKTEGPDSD
Procedure, shortened: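 NCI-H358 cells pre-induced 24 h with 10 ng/ml doxycycline to express N-terminal eGFP-delta133p53alpha, then dosed 24 h at 37C without doxycycline; fixed, Hoechst-stained, GFP intensity by laser scanning cytometry, normalized to DMSO (0%) and 57.5 uM 5-azacytidine (100%).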

[2] = target: Cellular tumor antigen p53 (Homo sapiens) (UniProt P04637); test: Primary qHTS for small molecule compounds that upregulate eGFP-tagged delta133p53alpha (in C-terminal) cells. (AID 2060324);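 further: 0% = DMSO wells and 100% = 57.5 µM 5-azacytidine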
Procedure, shortened: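 NCI-H358 cells pre-induced 24 h with 100 ng/ml doxycycline to express delta133p53alpha-eGFP, then dosed in doxycycline-free medium for 24 h at 37C. Fixed, Hoechst-stained; GFP intensity by laser scanning cytometry, normalized to DMSO wells.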

[3] = target: Aldehyde dehydrogenase, mitochondrial (Homo sapiens) (UniProt P05091); test: qHTS for Inhibitors of the Aldehyde Dehydrogenase Family (ALDH2) Validation screens (AID 2061302; active means well fitted inhibition curve with a large enough effect; title and protocol of this record describe different tests;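 further: plate controls were DMSO vehicle for no effect and maximal DPI positive control response for full effect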)
[4] = target: Retinaldehyde dehydrogenase 3 (Homo sapiens) (UniProt P47895); test: qHTS for Inhibitors of the Aldehyde Dehydrogenase Family (ALDH1A3) Validation screen (AID 2061312); further: on the % scale 0 is the no-effect control and ±100 the full control effect; nearly all actives have a fitted effect of over 45% in size
[5] = BET inhibitor-based combinations targeting novel dependencies in MECOM-rearranged (r) AML: MV-4-11 cell line (AID 2202233);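 further: plate controls were DMSO for no effect and blank wells for full effect; nearly all actives have a fitted effect of over 45% in size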
Procedure, shortened: (§1)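 Cells at 500/well were exposed for 48 hr to MIPE v5.0 drugs as 11-point dose curves. Viability was read by CellTiter-Glo luminescence and normalized to DMSO and empty-well controls. Activity was expressed as AUC and per-cell-line Z-AUC.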

[6] = BET inhibitor-based combinations targeting novel dependencies in MECOM-rearranged (r) AML: HNT-34 cell line (AID 2202234);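 further: plate controls were vehicle wells for no effect and cell-free wells for full effect; nearly all actives have a fitted effect of over 35% in size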
Procedure, shortened: as §1

[7] = BET inhibitor-based combinations targeting novel dependencies in MECOM-rearranged (r) AML: AML-191 cell line (AID 2202236;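 further: plate controls were vehicle wells for no effect and wells without cells for full effect; nearly all actives have a fitted effect of over 35% in size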)
Procedure, shortened: (§2)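 AML cell lines seeded at 500 cells/well, treated with 11-point dose curves for 48 h. Viability by CellTiter-Glo luminescence, normalised to DMSO and empty wells; activity expressed as AUC and per-cell-line Z-transformed AUC.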

[8] = BET inhibitor-based combinations targeting novel dependencies in MECOM-rearranged (r) AML: AML-194 cell line (AID 2202237;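 further: plate controls were vehicle wells for no effect and wells without cells for full effect; nearly all actives have a fitted effect of over 40% in size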)
Procedure, shortened: as §2

[9] = BET inhibitor-based combinations targeting novel dependencies in MECOM-rearranged (r) AML: SET-2 cell line (AID 2202231); settings: SET-2 AML cells viability, CellTiter-Glo luminescence, 48 h; viability: stronger effect = lower value, series mostly up to about 46 µM;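 further: plate controls were DMSO treated cells for no effect and wells without cells for full effect; nearly all actives have a fitted effect of over 35% in size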
Procedure, shortened: as §2

[10] = BET inhibitor-based combinations targeting novel dependencies in MECOM-rearranged (r) AML: OCI-AML3 cell line (AID 2202232); settings: Potency: OCI-AML3 viability;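 further: series mostly up to about 46 µM; plate controls were DMSO vehicle wells for no effect and wells without cells for full effect; nearly all actives have a fitted effect of over 35% in size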
Procedure, shortened: as §2

[11] = BET inhibitor-based combinations targeting novel dependencies in MECOM-rearranged (r) AML: UCSD-AML1 cell line (AID 2202235);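 further: series mostly up to about 46 µM; plate controls were DMSO vehicle wells for no effect and blank wells for full effect; nearly all actives have a fitted effect of over 40% in size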
Procedure, shortened: as §1

COc1ccc(C(=O)N2CCCC2=O)cc1
inactive: activation [1] 27.7% and -18.6% and -9.06% | Potency [2] | Potency [3] | Potency [4] | Potency [5] | Potency [6] | Potency [7] | Potency [8]

O=C(CCCN1CCC2(CC1)C(=O)NCN2c1ccccc1)c1ccc(F)cc1
inactive: activation [1] -10.7% and -39.7% | Potency [2] | Potency [3] | Potency [4]

c1ccc(C2(c3ccccc3)CC2C2=NCCN2)cc1 (centres undefined)
inactive: activation [1] -13.2% | Potency [2] | Potency [3] | Potency [4]

CC(N)Cc1c[nH]c2ccc(OCc3cccs3)cc12 (centres undefined)
inactive: activation [1] -31.9% | Potency [2] | Potency [3] | Potency [4]

CCCn1c(=O)c2[nH]c(C3CCCC3)nc2n(CCCOC(=O)c2ccc(S(=O)(=O)F)cc2)c1=O
inactive: activation [1] 11.3% | Potency [2] | Potency [3] | Potency [4]

CC(N)c1cccc(Cl)c1Cl (centres undefined)
inactive: activation [1] -35.4% | Potency [2] | Potency [3] | Potency [4]

CC(C)c1cccc(C(C)C)c1O
inactive: activation [1] 0.683% and -5.08% and -18.8% | Potency [2] | Potency [3] | Potency [4] | viability [9] 105% | Potency [10] | Potency [11] | Potency [8]

CNCC(O)c1ccc(O)cc1 (centres undefined)
inactive: activation [1] -9.6% and -1.8% and -6.7% | Potency [2] | Potency [3] | Potency [4] | viability [9] 116% | Potency [10] | Potency [5] | Potency [6] | Potency [11]

O=C(O)CC[N+](=O)[O-]
inactive: activation [1] -18.9% | Potency [2] | Potency [3] | Potency [4]
